Assay outcomes (PubChem)
Six1-Eya2 inh: inhibitors of human Six1/Eya2 interaction; Q15475+O00167; AlphaScreen GST-Six1/His-Eya2 binding, biochemical; active compounds read low; activity change, % (concentration not given with the values); actives 0.56% (n = 360,000); AID 651725; in the data active = activity change below about -65%; inconclusive = mostly about -30% to -63%
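Homogeneous AlphaScreen proximity assay pairing GST-Six1 with His-tagged Eya2 (added as 5X mix: 250 nM and 500 nM) in 50 mM Tris pH 8.0, 300 mM NaCl, 1 mM TCEP. Glutathione donor and nickel acceptor beads; 1 h, 37 °C, dark.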
HP1b chromo inh: inhibitors of HP1-beta chromodomain binding to methylated histone tails. P83916. AlphaScreen HP1-beta / biotin-H3K9me3 peptide binding. Potency, µM (titrated, usually from 114 µM), actives largely listed as inhibitors. actives 0.56% (n = 390,000). AID 540317; note: nearly all actives have a fitted effect of over 70% in size
Target sequence (P83916 whole entry, looked up): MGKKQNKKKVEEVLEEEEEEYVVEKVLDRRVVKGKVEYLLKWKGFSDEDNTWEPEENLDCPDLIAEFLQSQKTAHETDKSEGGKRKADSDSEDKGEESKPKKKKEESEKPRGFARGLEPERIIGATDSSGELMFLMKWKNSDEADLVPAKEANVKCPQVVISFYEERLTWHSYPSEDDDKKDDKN
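Compound inhibition of the preformed complex between 50 nM HP1-beta and 50 nM biotinylated H3K9me3 peptide was read by AlphaScreen. Buffer was PBS pH 7.4 with 0.01% Tween-20. Incubations ran 30 min at room temperature, with 10 ug/mL donor/acceptor beads.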
JMJD2A Tudor: blocks the human JMJD2A Tudor domain; Potency, µM (series often up to 114 µM), actives largely listed as inhibitors; actives 4.4% (n = 390,000); O75164; AlphaScreen JMJD2A-Tudor / H3K4me3 peptide binding; AID 504339; note: nearly all actives have a fitted effect of over 50% in size
CtBP-E1A inh: CtBP/E1A binding inhibition | AlphaScreen GST-E1A/His-CtBP binding, 1536-well; active compounds read low | activity change, % (no concentration beside the values) | actives 0.49% (n = 340,000); in the data active = activity change below about -65%; inconclusive = mostly about -30% to -63%
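In 5 uL wells, 23 nL compound meets equimolar GST-E1A and His-CtBP (5X stock 125 nM each) for 2 h, 37 °C. Beads (5X, 50 ug/mL) then 1 h, 37 °C, dark.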
BAZ2B inh: BAZ2B (human) inhibition; Q9UIF8; AlphaScreen BAZ2B-H3K14Ac peptide displacement; Potency, µM (top dose mostly 114 µM), most hits filed as inhibitors; actives 4.4% (n = 360,000); note: nearly all actives have a fitted effect of over 60% in size
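Inhibition is scored as reduced AlphaScreen emission. The BAZ2B/b-H3(5-23)K14Ac complex (50 nM each) in PBS pH 7.4, 0.01% Tween-20 meets compound (up to 110 uM) for 30 min at RT before bead addition.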
G9a block: G9a (human) methyltransferase inhibition. actives 8.8% (n = 350,000). AID 504332. Potency, µM (highest dose often 102 µM), actives largely listed as inhibitors. G9a H3K9 monomethylation, AlphaScreen, 2 h; note: nearly all actives have a fitted effect of over 75% in size
Target sequence (Q96KQ7 913-1193 limits assumed): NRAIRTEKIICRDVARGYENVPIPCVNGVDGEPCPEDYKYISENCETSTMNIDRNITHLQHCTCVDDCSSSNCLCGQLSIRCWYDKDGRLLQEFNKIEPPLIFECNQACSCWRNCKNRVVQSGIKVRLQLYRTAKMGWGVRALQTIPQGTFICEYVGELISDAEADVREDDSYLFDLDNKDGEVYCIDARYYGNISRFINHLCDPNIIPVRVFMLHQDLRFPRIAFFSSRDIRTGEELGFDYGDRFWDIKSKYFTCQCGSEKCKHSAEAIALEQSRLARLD
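Quantitative HTS format: methyltransferase activity on a biotin-tagged H3K9 peptide is measured by AlphaScreen, using a rabbit anti-monomethyl-H3K9 antibody with streptavidin donor and anti-IgG acceptor beads. Final levels are 20 nM enzyme, 500 nM peptide, 20 uM SAM; 2 h RT.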
A number is an active result; 0 = inactive; ? = inconclusive; - = no result given; [ ] = remark or other dose. This is a sample that favours compounds with a hit; in the whole collection about 10% have one here. Unless noted, calls come from the whole dose curve; as a rule, active = well fitted inhibition curve with a large enough effect; inconclusive = small, poorly fitted or top-dose-only effect; inactive = no such curve, though single readings can be large or run the other way.

SMILES | Six1-Eya2 inh | HP1b chromo inh | JMJD2A Tudor | CtBP-E1A inh | BAZ2B inh | G9a block
Clc1cccc(Cl)c1COc1ccccn1 | 0 | 0 | 0 | 0 | 0 | 0
Cc1ccn2cc(-c3cccc(S(=O)(=O)N4CCCC4)c3)nc2c1 | 0 | 0 | 0 | 0 | 0 | 0
Nc1nc(CSc2nnnn2-c2ccccc2)nc(N2CCCc3ccccc32)n1 | 0 | 0 | 0 | 0 | 0 | 0
O=C(NC(=S)N1CCN(c2ccccc2)CC1)c1ccc(S(=O)(=O)N2CCOCC2)cc1 | 0 | 0 | 0 | 0 | 0 | -
CCN(C(=O)COC(=O)c1ccc(Cl)c(N)c1)C1CCS(=O)(=O)C1 (centres undefined) | 0 | 0 | 0 | - | 0 | 0
COc1ccc(OC)c(NC(=O)c2c(NCc3ccc(C)o3)sc3c2CCC(C)C3)c1 (centres undefined) | - | ? | 31.6µM | - | ? | 11.2µM
N#CC1=C(N)NC(SCC(=O)c2ccc(Br)cc2)=C(C#N)C12CCCCC2 | 0 | ? | ? | 0 | ? | 40µM
OC(CN1c2ccccc2Sc2ccccc21)Cn1nnc2ccccc21 (centres undefined) | 0 | ? | ? | 0 | 0 | 20µM
COc1ccccc1NC(=O)c1cc2cc(Br)ccc2cc1O | 0 | 0 | ? | - | 50µM | ?
COC(=O)c1cc2oc3ccccc3c2n1Cc1cccc(C)c1 | - | 0 | 0 | - | 0 | 0
O=C(CN1C(=O)NC2(CCCCC2)C1=O)Nc1cc(C(F)(F)F)ccc1N1CCCCC1 | 0 | 0 | 0 | 0 | 0 | 0[0.501 µM]
O=C1Nc2cc(C(=O)NCCN3CCCCCC3)ccc2S/C1=C/c1ccccc1F | 0 | - | - | 0 | - | -
CCCCN(C=O)c1c(CC)nc2c(OCc3ccc(Cl)cc3)cccn12 | 0 | - | - | 0 | - | -
O=C(/C=C/c1ccccc1)C1=C(O)C(=O)N(CCO)C1c1ccccc1[N+](=O)[O-] (centres undefined) | 0 | 0 | ? | 0 | 0 | 45µM
O=c1[nH]c(=S)[nH]c2c1CN(Cc1ccc(F)cc1)CC2 | 0 | 0 | 0 | - | 0 | ?
Cc1cc(=O)[nH]c(N/N=C/c2ccc([N+](=O)[O-])cc2)n1 | - | - | - | - | 0 | 0
COc1cc(OC)c(OC)cc1CN1CCC(O)CC1 | 0 | ? | 18µM | 0 | ? | ?
CCCCN(C)C(=O)c1nc2ccccn2c1CN1CCN(c2ccccn2)CC1 | 0 | 0 | 0 | 0 | 0 | -
Cc1ccc(NC(=O)c2cc(NC(=O)c3ccco3)ccc2N2CCOCC2)cc1 | 0 | 0 | 0 | 0 | 0 | 0
COc1ccc([N+](=O)[O-])cc1CN1CCN(c2ncc(Cc3ccccc3)cn2)CC1 | 0 | - | - | 0 | - | -
c1coc(CNC2CCCCC2)c1 | 0 | 0 | 7.08µM | 0 | ? | ?
Cc1ccc(Nc2nc(CSc3nnc(-c4ccncc4)n3C)cs2)cc1 | 0 | 0 | 0 | 0 | 0 | 40µM
CCCNC(=O)c1[nH]c(C)c(C(C)=O)c1C | 0 | 0 | 0 | 0 | ? | 0
CCCCCCSc1ccc([C@@H]2[C@@H]3C(=O)N(C)C(=O)[C@@H]3[C@]3(C(=O)OC)CCCCN23)cc1OC | 0 | 0 | 0 | 0 | 0 | 0[2.33 µM]
CC(=O)c1c(C)[nH]c(C(=O)OCC(=O)C(C)(C)C)c1C | 0 | 0 | 0 | 0 | ? | 0[2.33 µM]
SMILES | Six1-Eya2 inh | HP1b chromo inh | JMJD2A Tudor | CtBP-E1A inh | BAZ2B inh | G9a block
C1CCc2nc3c(nc2C1)CCCC3 | 0 | 0 | 0 | 0 | 0 | -
CSCc1ccc(C(=O)NC(C)c2cnn(-c3ccccn3)c2C)o1 (centres undefined) | 0 | 0 | 0 | 0 | 0 | 35µM
CCC(=O)c1c[nH]c(C(=O)NCc2ccccc2OC)c1 | 0 | 0 | 0 | 0 | 79µM | 0
O=C(NCc1cccs1)c1ccc(CSc2nc3cccnc3n2Cc2ccccc2F)cc1 | - | ? | 5.6µM | - | 8.9µM | 2.5µM
CC(=O)c1cccc(S(=O)(=O)NC2CC2)c1 | 0 | 0 | 0 | 0 | 0 | 45µM
COc1ccc(/C=c2/sc3n(c2=O)C(c2ccccc2OC)C2=C(N=3)c3ccccc3CC2)cc1O (centres undefined) | 0 | 0 | ? | 0 | ? | -
COc1ccc(/C(=N/O)C(C)(C)NO)cc1 | 0 | ? | 39.8µM | 0 | 50.1µM | 12.6µM
Cc1cc(S(=O)(=O)N2CCN(CC(=O)N(C)Cc3ccccc3)CC2)ccc1Br | 0 | 0 | 0 | 0 | 0 | 56.2µM
Cc1cc(C=C2C(=O)c3ccccc3C2=O)c(C)n1-c1ccc(C(=O)O)cc1 | 0 | 0 | 0 | 0 | ? | 35µM
